The panel holds about 79,000 compounds, 15% with a hit somewhere; the sample as a whole holds those more often. Unmarked numbers belong to inactive results. Calls of active or inactive are those of the source. Rule as the data show it: active = growth inhibition above about 70%; inactive = the rest.

Assay [1] can be described thus: NCI Yeast Anticancer Drug Screen. Data for the rad50 strain (AID 155).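 Also: 0% = growth of vehicle-only cultures of the same strain.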 The conditions noted are these: S. cerevisiae rad50 strain growth inhibition; at 50.0 µM; stronger effect = higher value. Summed up: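 A DNA repair-deficient yeast mutant serves as the test organism; compound-induced growth inhibition is calculated against vehicle-treated cells.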
Assay [2] in a line: NCI Yeast Anticancer Drug Screen. Data for the mec2-1 strain (AID 157). The conditions noted are these: S. cerevisiae mec2-1 strain, at 50.0 µM, stronger effect = higher value. In short, it runs like this: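 mec2-1 yeast strain, carrying an alteration in DNA damage repair or cell cycle control, was exposed to compounds; growth inhibition was measured relative to vehicle-treated controls.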

Assay [3] is described as follows: NCI Yeast Anticancer Drug Screen. Data for the sgs1 mgt1 strain (AID 161).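 Also: 0% = growth of cultures given vehicle only.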 The conditions noted are these: S. cerevisiae sgs1 mgt1 strain, at 50.0 µM, stronger effect = higher value. Summed up:
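This yeast growth screen uses a strain with defined DNA-repair lesions; compound-treated growth is compared with vehicle-treated growth.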

The nature of assay [4]: NCI Yeast Anticancer Drug Screen. Data for the cln2 rad14 strain (AID 165).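 Also: 0% = growth equal to vehicle treated cultures.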 To be noted: S. cerevisiae cln2 rad14 strain, at 50.0 µM, stronger effect = higher value. In short, it runs like this:
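Yeast carrying cln2 and rad14 alterations (cell cycle control and DNA damage repair) were exposed to compounds. Growth inhibition was measured against vehicle-treated controls.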

Assay [5] in a line: NCI Yeast Anticancer Drug Screen. Data for the bub3 strain (AID 167). The conditions noted are these: S. cerevisiae bub3 mutant strain, at 50.0 µM, stronger effect = higher value. Summed up: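 Inhibition values come from growth of compound-treated mutant yeast normalised to vehicle-treated controls.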
The nature of assay [6]: NCI Yeast Anticancer Drug Screen. Data for the mlh1 rad18 strain (AID 175). The conditions noted are these: S. cerevisiae mlh1 rad18 strain growth inhibition; at 50.0 µM; stronger effect = higher value. Summed up:
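Growth inhibition of the yeast strain was measured after compound exposure and expressed relative to vehicle-treated controls. The strain carries defined defects in DNA damage repair.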

For the compound `CN(C)c1ccc(/C(=N\O)c2cc[n+](C)cc2)cc1`, the growth inhibition in assay [1] is -28.6%; in assay [2], -23.4%; in assay [3], -13.2%; in assay [4], -34.5%; in assay [5], -0.6%; in assay [6] it was 0.85%.

Regarding `O=c1c(SCc2ccc(Br)cc2)c(SCc2ccc(Br)cc2)cnn1-c1ccccc1`, the growth inhibition in assay [1] was 22.3%; in assay [2], 4.65%; in assay [3] it was 13.8%; in assay [4] it was 34%; in assay [5] it was 13.4%; in assay [6], 14.8%.

As to `Cc1cc(C)c([N+](=O)[O-])c(N)n1`, the growth inhibition was 8.45% in assay [1]; -6.6% in assay [2]; -5.85% in assay [3]; -52% in assay [4]; 1.2% in assay [5]; -12.1% in assay [6].

In the case of `N/C(=N\OC(=O)Nc1cccc(Cl)c1)C(Cl)(Cl)Cl`, the growth inhibition was 96.8% (active) in assay [1]; 99.5% (active) in assay [2]; 99.5% (active) in assay [3]; 96.3% (active) in assay [4]; 99.2% (active) in assay [5]; 99% (active) in assay [6].

As for `OC1(c2cccc(Cl)c2)C2=NCCCN2c2ccccc21` (stereo unspecified), the growth inhibition in assay [1] was 5.05%; in assay [2] it was 8.45%; in assay [3], 6.7%; in assay [4], 21.6%; in assay [5], -28.4%; in assay [6], 5.75%.

`COc1ccc(/C=C2\N=C(N3CCOCC3)NC2=O)cc1`: the growth inhibition in assay [1] was -4.15%; in assay [2], 7.25%; in assay [3], 10.4%; in assay [4], -13.8%; in assay [5] it was -3.4%; in assay [6], -43.8%.

As for `CCCOC(=O)Nc1cccc(C)c1`, the growth inhibition was 17.7% in assay [1]; -5.65% in assay [2]; -15.7% in assay [3]; 0.4% in assay [4]; 3% in assay [5]; 8.95% in assay [6].

As to `COc1ccc2cc(C(C)C(O)c3cc(F)c(F)c(F)c3F)ccc2c1` (stereo unspecified), the growth inhibition in assay [1] is -21.1%; in assay [2], -30.3%; in assay [3] it was -10.7%; in assay [4] it was 0.15%; in assay [5], -1.25%; in assay [6], -20.5%.

For the compound `CN1CCCc2cccc(NC(=O)C3CCCNC3=O)c21` (stereo unspecified), the growth inhibition in assay [1] was -15.3%; in assay [2], 1.35%; in assay [3], -2.3%; in assay [4] it was -32.8%; in assay [5] it was 6.55%; in assay [6] it was 9.75%.

On to `Cc1ccc(S(=O)(=O)N(Cc2cccc([N+](=O)[O-])c2)c2ccc(C(=O)O)cc2)cc1`, for which the growth inhibition is 8.45% in assay [1]; 4.55% in assay [2]; 0.8% in assay [3]; -12.7% in assay [4]; 5.95% in assay [5]; 21.1% in assay [6].

Turning to `CCN(CC)CC(OC(C)=O)c1ccc2ccc3ccc(O)cc3c2c1` (stereo unspecified), the growth inhibition in assay [1] was 15.9%; in assay [2] it was 7.85%; in assay [3], -7.55%; in assay [4], -5.55%; in assay [5] it was -3.25%; in assay [6], 19.1%.

On to `CCCCNc1ccc([N+](=O)[O-])cc1[N+](=O)[O-]`, for which the growth inhibition in assay [1] was 16.2%; in assay [2], -15.4%; in assay [3], 18.4%; in assay [4], 6.55%; in assay [5] it was 41.9%; in assay [6], -0.6%.

Turning to `c1ccc(-c2nc3ncncc3[nH]2)cc1`, the growth inhibition in assay [1] is 7%; in assay [2], -10.3%; in assay [3] it was -7.65%; in assay [4] it was -13.8%; in assay [5], -3.45%; in assay [6] it was -5.6%.

Take `Fc1cccc(-c2nnc(-c3cccc(F)c3)o2)c1`: the growth inhibition in assay [1] is 12.7%; in assay [2], -10.1%; in assay [3], -6.9%; in assay [4] it was -38%; in assay [5] it was -2.65%; in assay [6], -4.85%.

For the compound `S=C(NCc1ccco1)Nc1ccccc1Cl`, the growth inhibition was 5.5% in assay [1]; -4.1% in assay [2]; 16.2% in assay [3]; 4.5% in assay [4]; 4.4% in assay [5]; 1.2% in assay [6].

With `N#CC(c1ccccc1)c1cccc(C(=O)O)c1` (stereo unspecified), the growth inhibition is -16.9% in assay [1]; -13.5% in assay [2]; 5.6% in assay [3]; -20.4% in assay [4]; -25.9% in assay [5]; 5.45% in assay [6].

With `CC(C)=CCCC(=O)C(c1nc2n(c1O)C(=N)N=N2)c1nc2n(c1O)C(=N)N=N2` (stereo unspecified), the growth inhibition in assay [1] was 12.1%; in assay [2] it was 7.65%; in assay [3], 2.1%; in assay [4], 7.9%; in assay [5] it was 5.55%; in assay [6], 20.6%.

For the compound `COc1ccc(C(=O)c2ccccc2)c(O)c1`, the growth inhibition in assay [1] was 13.1%; in assay [2], 1.8%; in assay [3] it was -10.6%; in assay [4], 4.95%; in assay [5], 0.55%; in assay [6], 6.9%.

Take `CO/C(=N\N=C\c1cccc(Cl)c1)c1ccncc1`: the growth inhibition in assay [1] was 6.35%; in assay [2], -9.6%; in assay [3] it was -13.8%; in assay [4], -24.4%; in assay [5], -18.1%; in assay [6] it was -11.1%.

For `Nc1cccc(-c2nc3ccccc3[nH]2)c1`, the growth inhibition in assay [1] is -21.9%; in assay [2], -26.4%; in assay [3] it was -17.8%; in assay [4], -9.2%; in assay [5], -20.2%; in assay [6] it was -14.6%.

With `O=C1OCc2c[n+]([O-])ccc21`, the growth inhibition in assay [1] is -17.4%; in assay [2], -9.2%; in assay [3] it was -6.85%; in assay [4] it was -30.2%; in assay [5] it was 0.65%; in assay [6], 4.35%.

The record behind these values is PubChem BioAssay (NCI).
